Laboratory results reported in PubChem BioAssay (NCI).
This is part of a sample that, as a whole, favours compounds with a hit. Of some 79,000 tested, about 15% had one in any assay. No stated cut-off is given here; in the data, active means growth inhibition above about 70%; inactive means the rest.

Key:
[1] = NCI Yeast Anticancer Drug Screen. Data for the rad50 strain (AID 155);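 further: 0% = growth of vehicle-only cultures of the same strain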; details: S. cerevisiae rad50 strain growth inhibition; at 50.0 µM; active compounds read high
Summary of the method: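 A DNA repair-deficient yeast mutant serves as the test organism; compound-induced growth inhibition is calculated against vehicle-treated cells.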

[2] = NCI Yeast Anticancer Drug Screen. Data for the mec2-1 strain (AID 157); details: S. cerevisiae mec2-1 strain, at 50.0 µM, active compounds read high
Summary of the method: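 Test agents were screened against the mec2-1 yeast strain, with defined DNA repair or cell cycle alteration. Growth was scored as inhibition against vehicle-only controls.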

[3] = NCI Yeast Anticancer Drug Screen. Data for the sgs1 mgt1 strain (AID 161);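 further: 0% = growth of cultures given vehicle only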; details: S. cerevisiae sgs1 mgt1 strain, at 50.0 µM, active compounds read high
Summary of the method: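 Genetically altered yeast, compound exposure, growth inhibition relative to vehicle.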

[4] = NCI Yeast Anticancer Drug Screen. Data for the cln2 rad14 strain (AID 165);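 further: 0% = growth equal to vehicle treated cultures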; details: S. cerevisiae cln2 rad14 strain, at 50.0 µM, active compounds read high
Summary of the method: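 Growth of compound-exposed yeast (cln2 rad14 genotype) measured and expressed as inhibition relative to vehicle.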

[5] = NCI Yeast Anticancer Drug Screen. Data for the bub3 strain (AID 167); details: S. cerevisiae bub3 mutant strain, at 50.0 µM, active compounds read high
Summary of the method: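 Inhibition values come from growth of compound-treated mutant yeast normalised to vehicle-treated controls.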

[6] = NCI Yeast Anticancer Drug Screen. Data for the mlh1 rad18 strain (AID 175); details: S. cerevisiae mlh1 rad18 strain growth inhibition; at 50.0 µM; active compounds read high
Summary of the method: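 In this whole-cell yeast screen, a strain with altered DNA damage repair is challenged with compound, and its growth is measured against matched vehicle-treated controls.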

Measured: growth inhibition

CC1(C)CC(N(CCO)CCO)CC(C)(C)N1O
inactive: [1] 4.05% | [2] -2.8% | [3] 11.4% | [4] -1.95% | [5] -7.2% | [6] 5.35%

O=S(=O)(c1ccc(Br)cc1)C(F)(F)F
inactive: [1] 11.1% | [2] 10% | [3] 0.1% | [4] 2.6% | [5] 12.7% | [6] 5.15%

CCOC(=O)c1c(C)c2c(n1C)CC/C(=C\N1CCN(c3ccccc3)CC1)C2=O
inactive: [1] 0.6% | [2] -1.55% | [3] -19.5% | [4] -14.8% | [5] 2.25% | [6] 18.3%

O=C(COc1ccc(Cl)c(Cl)c1)NCc1cccc([N+](=O)[O-])c1
inactive: [1] 4.9% | [2] -15.8% | [3] -8.4% | [4] 2.2% | [5] 14.9% | [6] 34%

CC(C)(C)C1(C#N)C(=O)N(c2ccc(Cl)cc2)C12c1ccccc1-c1ccccc12 (stereo not given)
inactive: [1] 4.55% | [2] 9.55% | [3] 6.45% | [4] 19.2% | [5] -4.5% | [6] 20.4%

Cn1c(=O)c2ccccc2[n+]2c(-c3cccc([N+](=O)[O-])c3)csc12
inactive: [1] -3.9% | [2] -15.3% | [3] 41.5% | [4] 25.6% | [5] -8.85% | [6] -9%

CC1OC(C)(c2ccccc2)OC1C (stereo not given)
inactive: [1] 18.1% | [2] 13.8% | [3] 27.1% | [4] -26.5% | [5] 32.7% | [6] 41.7%

CC(C)n1ncc2c(N)ncnc21
inactive: [1] 4.2% | [2] -2.2% | [3] -6.8% | [4] -26.8% | [5] 21.4% | [6] -3.8%

CC(C)(C)[Si](C)(C)OC1C(=O)C[C@H]2CCCC[C@@H]12 (stereo not given in full)
inactive: [1] -6.75% | [2] 0.85% | [3] -1.75% | [4] 17.1% | [5] 10.2% | [6] 22.3%

CC(C)=CCCC(=O)C(c1nc2n(c1O)C(=N)N=N2)c1nc2n(c1O)C(=N)N=N2 (stereo not given)
inactive: [1] 12.1% | [2] 7.65% | [3] 2.1% | [4] 7.9% | [5] 5.55% | [6] 20.6%

Cc1ccc(-n2nnc(-c3ccc(Cl)c(Cl)c3)n2)cc1
inactive: [1] -30.9% | [2] -40.8% | [3] -4.45% | [4] -12.1% | [5] -18.6% | [6] -31.5%

Cc1ccc(/S(Cc2ccccc2)=N\S(=O)(=O)c2ccc(C)cc2)cc1 (stereo not given)
inactive: [1] -40.2% | [2] -36% | [3] -60.9% | [4] -13.3% | [5] -27.8% | [6] -33.1%

CCCCCCCC/C=C\CCCCCCCCOC(=O)CC(O)C(=O)OCCCCCCCC/C=C\CCCCCCCC (stereo not given)
inactive: [1] -22.6% | [2] -4.05% | [3] -7.5% | [4] -22.9% | [5] -9.8% | [6] -17.2%

NC(=S)Nc1c(Cl)cc(Cl)cc1Cl
inactive: [1] 44% | [2] -8.9% | [3] 33.4% | [4] 8.6% | [5] 17.3% | [6] 12.3%

CCOC(=O)C1C2CC3C(CC21C)C3(C)C (stereo not given)
inactive: [1] -6.1% | [2] -6.65% | [3] -12.9% | [4] -2.5% | [5] -20.6% | [6] 1%

COc1cc2ccncc2cc1O
inactive: [1] -7.25% | [2] -18.4% | [3] -26.3% | [4] -4.25% | [5] 9.45% | [6] -16.1%

O=c1oc2nc(-c3ccccc3)[nH]c(=O)c2c(O)c1Cc1ccccc1
inactive: [1] 6.35% | [2] 2.75% | [3] 1.55% | [4] 8.7% | [5] 27.6% | [6] 26.9%

COc1ccc(NC(=O)C2C(=O)N(c3ccc(OC)cc3)C(=O)/C2=N\N)cc1 (stereo not given)
inactive: [1] 11.6% | [2] -19.4% | [3] -2.9% | [4] -57.6% | [5] 19.4% | [6] 3.35%

COc1ccc(C(=O)/C=C/c2ccc(OCCCOc3ccc(/C=C/C(=O)c4ccc(OC)cc4)cc3)cc2)cc1
inactive: [1] -7.3% | [2] -19.9% | [3] 3.6% | [4] -24.6% | [5] -19.9% | [6] -27.4%

CS[C@]12C(=O)C[C@@]3(C)[C@@H](CC[C@]3(O)C(=O)CO)[C@@H]1CCC1=CC(=O)CC[C@@]12C
inactive: [1] -2.2% | [2] -24% | [3] -15.9% | [4] 28.7% | [5] -54.8% | [6] -20.4%
